Experimental data from PubChem BioAssay AID540313 (Sanford-Burnham Center for Chemical Genomics, 2011).
Screen size: about 2,500 compounds; fewer than 10 were called active. A selection follows. A number with no mark means an inactive call.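 Rule for the calls: active = inhibition of at least 30% at 20 µM; inactive = the rest.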

Test: colorimetric readout interference by compounds, confirmation, artefact control for Scp-1 inhibitor project, biochemical, single concentration (AID 540313);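 note: compounds added after enzyme reaction finished so only phosphate colour detection is probed; plate controls were DMSO wells with completed Scp-1 reaction for no effect and substrate wells lacking enzyme for full effect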
Settings: Colorimetric interference counterscreen, malachite green absorbance 630 nm; at 20 µM; active compounds read high

Structure (SMILES) | apparent inhibition (interference)
O=c1c2cc(-c3ccccc3)sc2nc2n1N=C(c1cccs1)CS2 | -15.6%
O=C(c1ccc(CS(=O)(=O)c2ccccc2)o1)N1CCN(c2ccccc2)CC1 | -14.5%
Cc1ccc(C(=O)NNC(=O)c2cc3cc4ccccc4nc3s2)cc1 | -12.3%
N#CC1=C(SCc2ccccc2)NC(=O)C(C#N)C12CCCC2 (stereo unspecified) | -3.5%
COc1cccc2sc(N(CCCN(C)C)C(=O)C(c3ccccc3)c3ccccc3)nc12 | -9.56%
CN(c1ccccc1)S(=O)(=O)c1ccc(Cl)c(C(=O)OCC(=O)NCc2ccco2)c1 | -22.8%
Nn1cnnc1N/N=C/c1cc([N+](=O)[O-])c(Cl)cc1Cl | 2.55%
O=C(COC(=O)/C=C/c1ccc(Br)o1)Nc1cccc(S(=O)(=O)N2CCOCC2)c1 | -18.6%
Cc1nnc(SCC(=O)Nc2ccc(S(=O)(=O)Nc3ccc(Cl)nn3)cc2)s1 | -18.9%
O=C(COC(=O)CCC(=O)c1cccs1)NCc1ccco1 | -8.73%
COCCCNc1nc2ccccc2nc1NS(=O)(=O)c1ccc(F)cc1 | -12.6%
O=S(=O)(Nc1ccccc1Cl)c1cccc2nsnc12 | -11.2%
CC(NC(=O)CC1SC(N)=NC1=O)c1ccccc1 (stereo unspecified) | -25.2%
O=C(O)c1ccc(N/N=C/c2ccc3ncccc3c2)cc1 | -19.2%
ON=C1/C(=N\O)CC2(C/C1=N/O)OCCO2 | -6.8%
O=C(Nc1cc(S(=O)(=O)N2CCCCC2)ccc1Cl)C1COc2ccccc2O1 (stereo unspecified) | -8.46%
Cc1nn(-c2cc(Cl)ccc2N)c(=O)c2ccccc12 | -5.43%
Cc1ccc(CN2CCN(c3ccccc3Cl)CC2)o1 | -14.5%
CN(CC(=O)Nc1cccc(F)c1)C(=O)C1CC(=O)N(CCc2ccccc2)C1 (stereo unspecified) | -6.79%

Structure (SMILES) | apparent inhibition (interference)
COc1ccc(NC(=O)N(C)C[C@H]2Oc3ccc(NC(=O)C4CC4)cc3C(=O)N([C@H](C)CO)C[C@@H]2C)cc1 | -15.3%
COc1ccc(Cl)cc1C=CC=NNC(=O)c1ccncc1 | -8.46%
Cc1ccc(S(=O)(=O)Nc2ccc3c(c2)C(=O)N([C@H](C)CO)C[C@@H](C)[C@@H](CN(C)C(=O)Nc2cccc4ccccc24)O3)cc1 | -13.6%
C=C1c2cccc(OC)c2O[C@H](C(=O)OCC)[C@@H]1CCCCCC | -7.63%
COc1cccc(CNS(=O)(=O)c2csc(C(N)=O)c2)c1 | -12.8%
O=C(Nc1cccc(F)c1)[C@@H]1CCCN1 | -5.98%
O=C(c1ccc2c(c1)OCO2)N1CCNc2ccccc2C1 | -25.4%
C[C@H](CO)N1C[C@H](C)[C@H](CN(C)C(=O)Nc2ccc(C(F)(F)F)cc2)Oc2c(NC(=O)c3ccncc3)cccc2C1=O | -21.4%
Cc1ccccc1NC(=O)CN1C(=O)N/C(=C\c2cccn2-c2cccc(C(=O)O)c2)C1=O | 6.13%
N#Cc1c(-c2cccs2)nc(SCC(=O)c2ccc(Br)cc2)[nH]c1=O | -20.8%
O=C(NNC(=O)c1ccc2ccccc2c1)c1ccc(Cl)cc1 | -9.26%
N#Cc1ccc(C(=O)Nc2cccc3cccnc23)c(F)c1 | -4.88%
Cc1ccc(S(=O)(=O)Nc2nc(C)cc(-n3nc(C)cc3C)n2)cc1 | -5.43%
O=C(CN1CCN(S(=O)(=O)/C=C/c2ccccc2)CC1)NC(=O)NCc1ccco1 | -17.5%
Cc1ccc(Cc2nnc(SCC(=O)Nc3ccc(C)cc3C)[nH]c2=O)cc1 | -12.9%
O=C(Cn1cc(/C=N/NC(=O)c2cccc(C(F)(F)F)c2)c2ccccc21)Nc1ccc(F)cc1 | -10.9%
CC1=NNC(=O)C1CCC(=O)N/N=C\c1cccc(Cl)c1 (stereo unspecified) | -21.4%
CCCc1nc(-c2cc3cc(C)ccc3[nH]c2=O)no1 | -14%
COc1cccc(NC(C)=[N+](C)CCNS(=O)(=O)c2ccc(Cl)cc2)c1 | -6.24%

Structure (SMILES) | apparent inhibition (interference)
Cc1ccc(N=Cc2c(O)n(-c3nccs3)c(=O)c3ccccc23)c(C)c1 | -22.5%
O=C(CN1CCN(c2ccc(Cl)cc2)CC1)c1ccccc1 | -14.5%
O=C(Cn1nnc(-c2ccc3c(c2)OCO3)n1)NCc1ccco1 | -12%
Cc1cc(/C=C2\SC(=O)N(C)C2=O)c(C)n1-c1cccc(C(=O)O)c1 | -18.6%
Cc1c(CCC(=O)O)c(=O)oc2c(C)c(OCc3ccccc3Cl)ccc12 | -5.7%
COc1ccc2[nH]c3c(C)c4cc[n+](C)cc4c(C)c3c2c1 | -5.15%
NC(=O)NC(=O)CSc1nc2cc([N+](=O)[O-])ccc2n1-c1cccc(C(F)(F)F)c1 | -5.7%
CCOc1ccccc1/C=c1\sc2nc(-c3ccco3)nn2c1=O | -22.1%
Cc1ccc(/C=C/C(=O)Nc2ccc([N+](=O)[O-])c(NC(=O)/C=C/c3ccc(C)o3)c2)o1 | 2.53%
COc1ccc(OC)c(NC(=O)CSc2nc(-c3ccccc3)cc(=O)[nH]2)c1 | -14.8%
COc1ccc(OCC(=O)NNC(=O)c2ccc(-c3ccccc3)cc2)cc1 | -11.5%
Cc1c([N+](=O)[O-])c(N)nn1C | 2.28%
O=C1NN(c2ccccc2)C(=O)/C1=C/c1ccc(-c2cccc(C(=O)O)c2)o1 | 0.06%
COc1ccc(/C=C/C(=O)OCC(=O)NC2CCCCCC2)cc1OC | 5.86%
Cc1ccc(CCCOC(=O)C[N+]2(C)CCCC2)cc1 | -20%
Cc1c(CCC(=O)O)c(=O)oc2cc(OCc3ccc(Br)cc3)ccc12 | -11.7%
CC1CCN(c2ccc(S(=O)(=O)Nc3cc(C(=O)O)cc(C(=O)O)c3)cc2[N+](=O)[O-])CC1 | -19.7%
CC(=O)Nc1ccc(N2C(=O)CCC2=O)cc1C | -12.9%
